Compounds with a hit are over-represented: about 2.8% of the library has one in this group of screens.
HIF-2a block = blocks HIF-2a reporter activity. 0.72% of 360,000 active. 786-0 RCC cells HIF-2a reporter, luciferase luminescence, overnight. inhibition, % at 18.8 µM;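 active = inhibition of the luminescence signal of 40% or more relative to plate controls, in a single-dose primary screen at 18.75 µM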
CF NFkB block = blocks PAF-induced NF-kB reporter in cystic fibrosis cells | 0.86% of 360,000 active | inhibition, % at 5 µM | KKLEB NF-kB-GFP reporter, GFP fluorescence overnight | AID 588850;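 active = at least 50% inhibition at 5 µM, scaled per plate between neutral and stimulator controls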;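 also: PAF is a Pseudomonas aeruginosa culture filtrate used as stimulus; plate controls were PAF-stimulated DMSO wells for no effect and unstimulated DMSO wells for full effect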
KKLEB cytotox = reduces viability of KKLEB cystic fibrosis airway cells | activity change (cytotoxicity), % at 5 µM | KKLEB CF airway cells viability, ATPlite luminescence, overnight; stronger effect = lower value; cells stimulated with P. aeruginosa culture filtrate | 0.36% of 360,000 active | AID 602141;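 active = corrected activity change at or below -50% at 5 µM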
Peg3 prom inh-1 = reduces Peg3 promoter-driven luciferase expression in HeLa; HeLa PEG-Prom luciferase reporter, luminescence, overnight; inhibition, % at 20 µM; 1.7% of 360,000 active; AID 588405;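 active = inhibition of at least 50% at 20 µM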
MITF TRPM1 inh = reduces MITF-dependent TRPM1 promoter luciferase signal; SK-MEL-5 TRPM1 promoter luciferase, 24 h; inhibition, % at 12.5 µM; 0.83% of 330,000 active; AID 488899;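 active = mean inhibition across replicates of 60% or more, whatever share of single replicates reaches that level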
B2AR ag = human beta-2 adrenergic receptor agonism by FAP; 0.43% of 340,000 active; Am2.2-beta2AR cells, FAP receptor internalization, flow cytometry; P07550; response, % (no concentration beside the values);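 active = response above a set limit, near 3 SD of response in nonfluorescent compounds, cut at about 42% in these data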
Target sequence (P07550 whole entry, looked up): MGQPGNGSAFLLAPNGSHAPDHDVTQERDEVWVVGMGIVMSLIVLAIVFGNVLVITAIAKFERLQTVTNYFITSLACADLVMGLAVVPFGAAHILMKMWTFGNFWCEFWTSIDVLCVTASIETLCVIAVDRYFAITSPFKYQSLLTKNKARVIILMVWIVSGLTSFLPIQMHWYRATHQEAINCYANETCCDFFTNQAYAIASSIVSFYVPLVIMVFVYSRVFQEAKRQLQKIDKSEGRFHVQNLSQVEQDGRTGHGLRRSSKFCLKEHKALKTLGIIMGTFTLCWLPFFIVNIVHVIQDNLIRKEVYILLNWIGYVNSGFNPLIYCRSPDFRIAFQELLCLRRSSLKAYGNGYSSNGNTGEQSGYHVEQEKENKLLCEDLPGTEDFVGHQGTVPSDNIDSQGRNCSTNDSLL
B2AR ag CP1 = activates human beta-2 adrenergic receptor | shares compounds with B2AR ag | Am2.2-beta2AR cells, FAP surface receptor, flow cytometry; stronger effect = lower value | percent response (surface receptor), % at 10 µM | 25% of 1,100 active;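 active = surface receptor percent response at or below 58%, roughly 3 SD from nonfluorescent compounds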
FAP fluor counter = counter-screen for beta-2AR agonists: fluorescence in Am2.2 cells; AID 588765; 1,100 tested, under 10 active; calls only at 10 µM; shares compounds with B2AR ag; FAP fluorogen flow cytometry, fluorescence counterscreen; stronger effect = lower value;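 active = percent response below a set limit in fluorescence channel 1 and below 50% in channel 8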
Peg3 prom inh-2 = confirmation of Peg3 promoter inhibitors. shares compounds with Peg3 prom inh-1. HeLa PEG-Prom luciferase reporter, luminescence, overnight. inhibition, % at 20 µM. 84% of 1,300 active;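 active = at 20 µM dose, 40% or more inhibition averaged across four replicates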
HIF-2a inh conf = HIF-2a inhibition, single concentration confirmation. 786-0 RCC cells, HIF-2a luciferase reporter luminescence, overnight. 56% of 1,800 active. shares compounds with HIF-2a block. AID 651580. inhibition, % at 18.8 µM;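 active = mean inhibition across four replicates of at least 40 percent at the single tested concentration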
HIF-1a counter = HIF-1a inhibition counter-screen for HIF-2a hits | shares compounds with HIF-2a block | MiaPaCa-2 HIF-1a luciferase reporter, desferoxamine, overnight | inhibition, % at 18.8 µM | 72% of 1,800 active;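 active = mean inhibition of the reporter signal across four replicates at the single tested dose of 50% or more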
* hit, by the source's call; i = inactive; / = not tested or not shown.

SMILES	HIF-2a block	CF NFkB block	KKLEB cytotox	Peg3 prom inh-1	MITF TRPM1 inh	B2AR ag	Peg3 prom inh-2	others
CCOC(=O)c1ccc(COc2ccc(C(C)C)cc2)o1	22	12	-14	-85	-64	0	/
C#CCOCCOCCOCCNc1nc(N2CCN(C(=O)CCCCCCCCCCNC(=O)[C@@H](CCSC)n3cc(CCO)nn3)CC2)nc(N2CCN(C(=O)CCCCCCCCCCNC(=O)[C@H](CO)n3cc(CCCCCN)nn3)CC2)n1	12	5	14	-9	10	19	/
CC(=O)c1cccc(S(=O)(=O)N2CCCC(c3nc(-c4ccc(C)o4)no3)C2)c1 (stereo not drawn)	-8	3	2	2	-16	54*	/	B2AR ag CP1=80;FAP fluor counter=i
O=C1OC(c2ccccc2)(c2ccccc2)c2ccccc21	1	-2	-4	31	-4	56*	/	B2AR ag CP1=66;FAP fluor counter=i
Cc1ccc(S(=O)(=O)Nc2ccncc2)c(C)c1N(C)S(=O)(=O)c1ccc(F)cc1	24	6	-7	10	6	84*	/	B2AR ag CP1=106;FAP fluor counter=i
CCOC(=O)[C@]12CCCC=C1N(CCc1ccc(OC)c(OC)c1)C(=O)[C@H](CC(=O)NCCCCc1ccccc1)C2	-10	/	/	/	/	/	/
O=C(NCc1cccc(F)c1)Nc1nnc([C@@H]2C[C@H](O)[C@@H](CO)O2)s1	6	22	-1	-12	/	/	/
Cc1ccc(NC(=O)CCSc2nnc(-c3ccco3)o2)cc1	-9	5	-11	-3	11	-6	/
COc1ccc(/C=N/NC(=O)c2nc(Cl)c(Cl)c(N)c2Cl)cc1COc1ccc(F)cc1F	20	44	-44	32	18	27	/
COc1ccccc1Nc1nc(-c2sc(NC(=O)c3ccco3)nc2C)cs1	7	32	-3	70*	46	3	58*
C(=N\Nc1ccc2ccccc2n1)/c1ccc2c(c1)OCCO2	71*	2	-22	79*	90*	-4	77*	HIF-2a inh conf=91*;HIF-1a counter=100*
Nc1nonc1-n1nnc(C(=O)N/N=C/c2cc(Br)ccc2O)c1CNc1ccccc1	3	26	-32	56*	28	3	72*
Cc1cnn(-c2nc(-c3ccccc3)cc(-c3ccccc3)n2)c1	-22	-52	1	13	-13	42*	/	B2AR ag CP1=16*;FAP fluor counter=i
Cc1cc(C2=NNC(=NC3CC3)SC2)c(C)n1Cc1ccco1	80*	22	-12	86*	91*	-1	90*
COc1ccc(N2CCN(C(=O)CN(C)S(=O)(=O)c3cc(C)ccc3OC)CC2)cc1	-2	4	-2	17	4	4	/	B2AR ag CP1=91;FAP fluor counter=i
COc1ccc(COC(=O)C2=C(C)NC(=O)NC2c2ccc(O)cc2)cc1 (stereo not drawn)	25	4	1	13	9	-2	/
CCC(=O)N1CCC1(C)C(=O)Nc1ccc2nc(C)ccc2c1 (stereo not drawn)	-30	-5	0	-17	/	/	/
Cc1coc2c(C)c3oc(=O)c(CCC(=O)N[C@H](C(=O)O)C(C)C)c(C)c3cc12	8	13	-5	16	/	/	/
C[C@@H](C(=O)Nc1ccc2c(c1)OCCO2)n1c(=O)[nH]c2ccccc2c1=O	42*	6	-14	50*	19	0	51*	HIF-2a inh conf=45*;HIF-1a counter=78*
CCC(=O)NC(c1cccs1)c1cc(Cl)c2cccnc2c1O (stereo not drawn)	21	-1	7	56*	52	3	58*
NC1=C(Br)C(=O)c2ncccc2C1=O	83*	79*	-64*	102*	94*	5	99*
COC(=O)c1ccc(OC(=O)CS(=O)c2ccccc2[N+](=O)[O-])cc1 (stereo not drawn)	3	-2	18	1	19	6	/
CCOC(=O)c1c(C)[nH]c(C)c1C(=O)CSc1nc2ccccc2n1CC	7	6	-6	13	1	-4	/
Cn1nnnc1Sc1ncnc2scc(-c3cccc4ccccc34)c12	53*	48	-43	98*	34	5	97*	HIF-2a inh conf=68*;HIF-1a counter=105*
CC(C)(C)c1ccc(Cn2c(=O)cnc3ccccc32)cc1	62*	25	-11	86*	49	6	77*	HIF-2a inh conf=66*;HIF-1a counter=86*
SMILES	HIF-2a block	CF NFkB block	KKLEB cytotox	Peg3 prom inh-1	MITF TRPM1 inh	B2AR ag	Peg3 prom inh-2	others
CC(=O)Oc1[nH]c(=O)c2cccc3c2c1CCC3	15	10	-5	-3	/	/	/
CC1C/C(=N\NC(N)=S)c2cc(Cl)ccc2S1 (stereo not drawn)	-3	9	-10	8	3	2	/	B2AR ag CP1=114;FAP fluor counter=i
CCN1CCN(Cc2ccc(NC(=O)c3ccc(C)c(NC(=O)c4nccn4C)c3)cc2C(F)(F)F)CC1	6	28	1	-26	4	9	/
C[C@H]1CN([C@@H](C)CO)C(=O)CCCn2nncc2CO[C@H]1CN(C)S(C)(=O)=O	1	4	4	-3	/	/	/
Cc1nnsc1C(=O)N1CCCC(C)(C(=O)NS(=O)(=O)C2CC2)C1 (stereo not drawn)	8	3	-11	2	/	/	/
CCOc1ccc(NC(=O)c2ccccn2)cc1	56*	-17	-31	67*	62*	13	46*	HIF-2a inh conf=70*;HIF-1a counter=71*
CCOc1cc(/C=N/NC(=O)Cc2ccc(C(F)(F)F)cc2[N+](=O)[O-])c(Br)cc1OC	7	-6	-15	35	6	4	/
O=C(Sc1cccc2cccnc12)c1ccccc1Br	14	34	13	59*	85*	2	47*
CC(=O)NC(c1ccc(N(C)C)cc1)c1cc(Cl)c2cccnc2c1O (stereo not drawn)	17	36	-8	59*	/	/	68*
CN1OC[C@@H]2CN[C@H](c3ccc(-c4cc5ccccc5o4)cc3)C[C@@H]21	90*	-4	-46	89*	/	/	90*	HIF-2a inh conf=96*;HIF-1a counter=98*
O=[N+]([O-])c1cc(S(=O)(=O)N2CCCCCC2)ccc1Cl	40*	-12	-3	69*	38	48*	/	B2AR ag CP1=90;FAP fluor counter=i;HIF-2a inh conf=29;HIF-1a counter=68*
O=C(OCC(F)(F)F)c1cccc(COc2ccc3ccccc3c2)c1	83*	0	-3	73*	91*	11	77*	HIF-2a inh conf=90*;HIF-1a counter=-52
